Assay results: PubChem BioAssay (Tox21)
Records with an inconclusive call do not appear. Activity calls are given as the source filed them. The call rests on the fitted dose curve; in most records, active means well fitted activation curve with a large enough effect in the signal ratio in the repeat runs (not every such curve was filed as active); inconclusive means weak or mixed curves, or effect the other way; inactive means no such curve, though single readings can be large or run the other way; the % refers to the signal ratio.

biological target: Peroxisome proliferator-activated receptor gamma (Homo sapiens) (UniProt P37231); assay: qHTS assay to identify small molecule agonists of the peroxisome proliferator-activated receptor gamma (PPARg) signaling pathway (AID 743094); conditions: HEK293H PPARg-UAS-bla, beta-lactamase FRET ratio, 17 h; series mostly up to 57 µM
Sequence (P37231 whole entry, looked up): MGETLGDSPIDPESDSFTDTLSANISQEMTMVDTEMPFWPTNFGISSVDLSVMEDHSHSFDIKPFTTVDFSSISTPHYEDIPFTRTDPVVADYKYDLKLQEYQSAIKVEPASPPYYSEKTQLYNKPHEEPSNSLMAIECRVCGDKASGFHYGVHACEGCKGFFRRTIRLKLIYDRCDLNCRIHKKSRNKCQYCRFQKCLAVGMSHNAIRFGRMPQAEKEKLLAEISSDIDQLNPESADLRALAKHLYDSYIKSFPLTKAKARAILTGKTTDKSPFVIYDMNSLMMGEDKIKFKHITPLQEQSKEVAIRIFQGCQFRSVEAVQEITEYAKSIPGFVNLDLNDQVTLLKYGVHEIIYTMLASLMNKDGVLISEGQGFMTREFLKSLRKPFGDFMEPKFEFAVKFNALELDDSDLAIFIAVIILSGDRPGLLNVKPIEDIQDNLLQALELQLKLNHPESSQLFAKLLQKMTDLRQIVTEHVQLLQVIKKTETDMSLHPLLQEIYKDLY
From the text: U.S. Tox21 Program National Center for Advancing Translational Sciences [NCATS] NIH Chemical Genomics Center [NCGC] U.S. Environmental Protection Agency [EPA] National Institutes of Environmental Health Sciences [NIEHS] National Toxicology Program [NTP] U.S. Food and Drug Administration [FDA] Tox21 Assay Overview: The peroxisome proliferator-activated receptors (PPARs) are lipid-activated transcription factors of the nuclear receptor superfamily with three distinct subtypes namely PPAR alpha, PPAR delta (also called PPAR beta) and PPAR gamma (PPARg). All these subtypes heterodimerize with Retinoid X receptor (RXR) and these heterodimers regulate transcription of various genes. PPAR-gamma receptor (glitazone receptor) is involved in the regulation of glucose and lipid metabolism. To identify the compounds that activate PPAR-gamma signaling, GeneBLAzer PPAR gamma UAS-bla HEK293H cell line (Invitrogen, Carlsbad, CA, USA) containing a beta-lactamase reporter gene under control of the control of an upstream activator sequence (UAS) stably integrated into HEK293H cells was used to screen Tox21 compound library.
Tox21 Assay Protocol Summary: PPARg-bla cells were dispensed at 3000 cells/6uL/well in 1536-well black wall/clear bottom plates using a Multidrop Combi (Thermo Fisher Scientific, Waltham, MA) dispenser. After the assay plates were incubated at 37C and 5% CO2 for 5 h, 23 nL of compounds dissolved in DMSO, positive controls or DMSO only was transferred to the assay plate by a Pintool station (Kalypsys, San Diego, CA). The assay plates were incubated at 37C for 17 h. After 1 uL of LiveBLAzerTM B/G FRET substrate was added using a Bioraptr Flying Reagent Dispenser (FRD) workstation (Beckman Coulter, Indianapolis, IN, USA), the plates were incubated at room temperature for 1 h, and fluorescence intensity was measured by an Envision plate reader (PerkinElmer, Shelton, CT).

Question: Cc1ccc2ncccc2c1 was tested. Which outcome did it give?
Answer: Its outcome is “inactive”.

Question: Which outcome does the source give for COc1ccc(C)cc1N here?
Answer: The outcome was “inactive”.

Question: CC(C)CCCCCCCOC(=O)CCCCC(=O)OCCCCCCCC(C)C was tested. Which outcome did it give?
Answer: The outcome was “inactive”.

Question: How did the outcome turn out when O=[N+]([O-])c1ccc2nc[nH]c2c1 was run?
Answer: The outcome was “inactive”.

Question: Which outcome does the source give for CN/C(=C\[N+](=O)[O-])NCCSCc1csc(CN(C)C)n1 here?
Answer: Its outcome is “inactive”.

Question: N[C@H](Cc1c[nH]c2ccccc12)C(=O)O was tested. Which outcome did it give?
Answer: The outcome was “inactive”.

Question: With CC(=O)OCc1ccco1 as the molecule, how does the outcome read?
Answer: Its outcome is “inactive”.

Question: CCCCCCO was tested. Which outcome did it give?
Answer: The outcome was “inactive”.

Question: Which outcome does the source give for C[Si]1(C)O[Si](C)(C)O[Si](C)(C)O[Si](C)(C)O1 here?
Answer: Its outcome is “inactive”.

Question: For Brc1ccc(Br)c(Br)c1, which outcome is on record?
Answer: Its outcome is “inactive”.

Question: How did the outcome turn out when OCc1cccc(Oc2ccccc2)c1 was run?
Answer: The outcome was “inactive”.

Question: Which outcome does the source give for C=CC(=O)OCCC(=O)O here?
Answer: Its outcome is “inactive”.

Question: How did the outcome turn out when Nc1nc(N)nc(-c2ccccc2)n1 was run?
Answer: Its outcome is “inactive”.

Question: Which outcome does the source give for CC1(C)OC[C@@H]2O[C@@]3(C(=O)O)OC(C)(C)O[C@H]3[C@@H]2O1 here?
Answer: The outcome was “inactive”.

Question: Which outcome does the source give for CC(O)CC(C)(C)O (stereo not given) here?
Answer: Its outcome is “inactive”.

Question: How did the outcome turn out when C[C@]12CCC(=O)C=C1CC[C@@H]1[C@@H]2[C@@H](O)C[C@@]2(C)[C@H]1CC[C@]2(O)C(=O)CO was run?
Answer: Its outcome is “inactive”.

Question: Which outcome does the source give for Cc1ccc(C(C)C)c(O)c1 here?
Answer: The outcome was “inactive”.

Question: Which outcome does the source give for CCCCCCCCCCO here?
Answer: Its outcome is “inactive”.

Question: With C[C@]12CC[C@@H]3c4ccc(O)cc4CC[C@H]3[C@@H]1C[C@@H](O)[C@@H]2O as the molecule, how does the outcome read?
Answer: Its outcome is “inactive”.

Question: How did the outcome turn out when COc1ccccc1OCC(O)CO (stereo not given) was run?
Answer: The outcome was “inactive”.

Question: For CCNC(=S)NCC, which outcome is on record?
Answer: Its outcome is “inactive”.

Question: Which outcome does the source give for CN(C)CCOC(=O)COc1ccc(Cl)cc1 here?
Answer: The outcome was “inactive”.

Question: COc1cc(OC)c(C(=O)CCCN2CCCC2)c(OC)c1 was tested. Which outcome did it give?
Answer: Its outcome is “inactive”.

Question: Which outcome does the source give for CCO[Si](CCC#N)(OCC)OCC here?
Answer: Its outcome is “inactive”.

Question: With C=C(C)CNCC as the molecule, how does the outcome read?
Answer: Its outcome is “inactive”.

Question: Which outcome does the source give for COCCOC(=O)c1ccccc1C(=O)OCCOC here?
Answer: Its outcome is “inactive”.

Question: Which outcome does the source give for CC(=O)OC1CC(C)OC(C)O1 (stereo not given) here?
Answer: The outcome was “inactive”.

Question: For CNC(=S)N(C)C, which outcome is on record?
Answer: The outcome was “inactive”.

Question: Which outcome does the source give for CCCCCCC=O here?
Answer: Its outcome is “inactive”.

Question: CCCCCCCCCCCCCCCCO was tested. Which outcome did it give?
Answer: The outcome was “inactive”.

Question: For CC(C)(C#N)c1cc(Cn2cncn2)cc(C(C)(C)C#N)c1, which outcome is on record?
Answer: Its outcome is “inactive”.

Question: How did the outcome turn out when NCCCCCCN was run?
Answer: Its outcome is “inactive”.

Question: For OCc1ccccc1, which outcome is on record?
Answer: The outcome was “inactive”.

Question: How did the outcome turn out when O=C1CCCC1 was run?
Answer: Its outcome is “inactive”.

Question: How did the outcome turn out when NC(=S)NNC(N)=S was run?
Answer: Its outcome is “inactive”.

Question: For COCCCN, which outcome is on record?
Answer: The outcome was “inactive”.

Question: O=C(O)CCCCCCCCC(=O)O was tested. Which outcome did it give?
Answer: The outcome was “inactive”.

Question: For O=C(O)c1cc2ccccc2cc1O, which outcome is on record?
Answer: The outcome was “inactive”.

Question: For CCO[Si](CCCN)(OCC)OCC, which outcome is on record?
Answer: Its outcome is “inactive”.

Question: For CCc1ccccc1CC, which outcome is on record?
Answer: Its outcome is “inactive”.
